Screening results: PubChem BioAssay, The Scripps Research Institute Molecular Screening Center
An excerpt weighted towards active compounds, which were near 3.4% of everything screened.
GPR151 activ: activators of human GPR151, primary screen, cell-based, PathHunter beta-arrestin, luminescence | G-protein coupled receptor 151 (Homo sapiens), Q8TDV0 | activation, % at 11.2 µM | AID 1508602, 2020 | PathHunter beta-arrestin GPR151 cells | 650,000 compounds, 1% hits; in the data active = activation above about 4.9%;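 note: 0% = median of compound wells and 100% = cells with positive control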
FBW7 act: FBW7 E3 ligase activators, primary screen, biochemical, AlphaScreen, human. F-box/WD repeat-containing protein 7 (Homo sapiens), Q969H0. AlphaScreen FBW7–phospho-cyclin E peptide binding, activator screen. normalized activity (activation), % at 26.1 µM. 650,000 compounds, 0.13% hits; in the data active = normalized activity above about 1.9%;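 note: purified mutant Fbw7 with reduced substrate affinity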
Target sequence (Q969H0 whole entry, looked up): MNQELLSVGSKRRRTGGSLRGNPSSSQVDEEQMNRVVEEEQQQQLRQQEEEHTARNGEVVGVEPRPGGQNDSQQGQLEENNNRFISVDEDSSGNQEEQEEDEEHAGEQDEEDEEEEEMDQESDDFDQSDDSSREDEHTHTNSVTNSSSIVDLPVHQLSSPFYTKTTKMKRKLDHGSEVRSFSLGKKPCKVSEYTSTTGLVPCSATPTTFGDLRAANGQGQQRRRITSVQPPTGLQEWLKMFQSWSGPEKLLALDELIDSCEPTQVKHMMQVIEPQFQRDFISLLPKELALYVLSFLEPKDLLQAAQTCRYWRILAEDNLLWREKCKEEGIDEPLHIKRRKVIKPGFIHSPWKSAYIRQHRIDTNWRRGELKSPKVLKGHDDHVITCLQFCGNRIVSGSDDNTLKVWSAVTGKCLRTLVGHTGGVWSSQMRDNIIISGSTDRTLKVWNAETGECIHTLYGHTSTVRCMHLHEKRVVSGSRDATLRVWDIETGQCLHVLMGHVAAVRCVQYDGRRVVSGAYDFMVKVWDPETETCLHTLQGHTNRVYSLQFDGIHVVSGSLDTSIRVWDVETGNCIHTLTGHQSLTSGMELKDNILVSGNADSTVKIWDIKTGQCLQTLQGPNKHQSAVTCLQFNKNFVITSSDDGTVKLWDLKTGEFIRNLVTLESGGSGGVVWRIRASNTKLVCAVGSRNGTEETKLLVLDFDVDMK
MITF primary: MITF inhibitors, primary screen, biochemical, AlphaScreen, human; Microphthalmia-associated transcription factor (Homo sapiens), O75030; inhibition, % at 2.6 µM; AlphaScreen MITF homodimerization, bead proximity signal; 650,000 compounds, 0.91% hits; AID 1259374, 2018; in the data active = inhibition above about 50%;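 note: 0% = vehicle wells with protein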
TEAD-YAP inh: TEAD-YAP interaction inhibition, primary screen, TEAD-YAP interaction inhibitor project, luminescence, HEK-TIYL cells | inhibition, % at 9.12 µM | AID 1259422, 2018 | TEAD-Gal4/YAP UAS-luciferase luminescence | 640,000 compounds, 1.4% hits; in the data active = inhibition above about 32%;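 note: 0% = median of test compound wells and 100% = reference inhibitor wells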
GPR151 confirm: GPR151 activators, triplicate retest, confirmation, cell-based, PathHunter beta-arrestin, luminescence. shares compounds with GPR151 activ. GPR151 PathHunter beta-arrestin cells, 90 min; % of EA-reagent control over plate median. activation, % at 11.2 µM. 6,700 tested, under 10 active;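 active = mean percent activation across replicates above the confirmation screen cutoff of 4.91%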
GPR119 ag: GPR119 activators in beta-arrestin cells, counter-screen for GPR151 activator project, cell-based, PathHunter beta-arrestin, luminescence, triplicate; activation, % at 11.2 µM; 90 min; 0 = compound-well median, 100 = enzyme-acceptor control; 6,700 compounds, 0.3% hits; shares compounds with GPR151 activ;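 active = mean percent activation in the counterscreen above 29.09%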;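 note: counterscreen on off-target GPR119 to flag nonselective hits from the GPR151 activator screen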
Numbers without * were called inactive; x = no result shown; ! = not active in a repeat.

SMILES	GPR151 activ	FBW7 act	MITF primary	TEAD-YAP inh	GPR151 confirm	GPR119 ag
CC[n+]1c(/C=C2\Sc3ccc(-c4ccccc4)cc3N2CCO)ccc2cc(OC)ccc21	13.9*	-1.2	-22.4	91.1*	-0.3	-0.1
CCn1cc(C(=O)N2CCN(c3ccccc3OC)CC2)c(=O)c2ccc(C)nc21	-0.3	-0.1	1.1	-0.7	x	x
Cc1nn(C)c(C)c1-c1nc(NCCO)c2ncn(-c3ccccc3)c2n1	5.2*	0.0	2.9	28.7	0.8	-3.3
COc1cc([N+](=O)[O-])ccc1-c1ccc(C(=O)Nc2ccc(Br)cn2)o1	7.1*	-0.1	4.3	-2.9	1.0	16.8
O=[N+]([O-])c1ccccc1CN1CCc2ccccc2C1	1.6	-0.2	21.0	11.4	x	x
N#Cc1cc([N+](=O)[O-])ccc1NC(=O)COC(=O)CC1CCCC1	5.0*	-0.1	-0.7	1.4	-0.6	-5.3
CC(=O)c1c(C)[nH]c(C(=O)COC(=O)c2ccc(-n3nc(C)cc3C)cc2)c1C	7.7*	-0.1	0.3	10.3	0.5	5.9
CC(C)(C)c1ccc(C(=O)Nc2ccc(S(=O)(=O)Nc3nccs3)cc2)cc1	0.7	-0.1	-4.7	-5.9	x	x
Cc1ccc(-c2noc(C3CCCN(S(=O)(=O)c4ccc5ccccc5c4)C3)n2)o1 (centres undefined)	1.0	-0.3	-3.0	-2.0	x	x
Cn1c(C(=O)Nc2ccccc2)cc2c(=O)n3ccccc3nc21	0.2	1.4	11.7	-20.8	x	x
COc1ccccc1-c1cc2ccccc2oc1=O	-0.2	0.1	2.5	-12.6	x	x
COc1cc2nc(Nc3ccc4ncccc4c3)nc(Nc3ccc4c(c3)OCO4)c2cc1OC	7.7*	-0.3	4.7	0.7	-0.4	-7.1
COc1ccc(S(=O)(=O)NC2CC3CCC2C3)c(Cl)c1Cl (centres undefined)	-0.5	-0.2	-6.1	0.0	x	x
CCOC(=O)CCN(Cc1ccccc1F)S(=O)(=O)c1ccc(C)cc1	4.9*	0.2	-0.1	-1.5	-1.6	-18.1
CCCC(=O)Nc1ccc2c(c1)CCN2C(=O)C1CC1	0.5	1.1	12.8	-2.0	x	x
COc1ccc(CNCc2ccc3ccccc3c2)cc1OC	5.1*	-0.1	34.4	4.3	0.7	0.6
OC(COc1ccccc1)CN1CCN(Cc2ccc3c(c2)OCO3)CC1 (centres undefined)	8.4*	0.1	15.1	7.8	-1.0	-8.5
S=C(Nc1ccc2c(c1)OCO2)Nc1ccc2c(c1)OCO2	-0.6	0.1	2.5	-18.5	x	x
O=C(CCCOc1ccccc1)NNC(=O)c1ccccc1	26.0*	0.2	0.9	0.3	1.1	11.3
COc1ccccc1NC(=O)/C=C/c1ccccc1[N+](=O)[O-]	-1.6	0.0	4.2	-6.5	x	x
COc1ccc(CN2CCN(Cc3ccc(OC)c(OC)c3OC)CC2)c(OC)c1	11.5*	0.1	41.0	2.2	-0.7	8.0
CCOc1ccccc1N1CCN(C2CCN(C)CC2)CC1	-1.2	-0.2	33.2	5.4	x	x
CCOc1ccc(-n2c(C)c(C(C)=O)c3cc(OC(C)=O)ccc32)cc1	5.3*	0.0	-11.7	-1.2	-0.6	-8.4
O=C(CCS(=O)(=O)c1ccc2c(c1)OCC(=O)N2)Nc1ccc(OC(F)(F)F)cc1	7.1*	0.2	9.5	-0.3	-1.2	-10.0
Cc1cccc(NC(=O)c2ccc(Br)o2)c1C	0.2	0.1	6.6	-8.8	x	x
SMILES	GPR151 activ	FBW7 act	MITF primary	TEAD-YAP inh	GPR151 confirm	GPR119 ag
CCCCCC(=O)Nc1ccc(N2CCN(CC)CC2)cc1	10.8*	0.0	6.7	-13.8	0.3	0.4
CCN(CC)S(=O)(=O)c1ccc(Cl)c(C(=O)Oc2cccc(NC(=O)c3ccccc3Cl)c2)c1	-1.4	-0.1	-3.8	12.1	x	x
C=C1C(=O)OC2CC3(C)CCCC(C)C3=CC12 (centres undefined)	6.2*!	0.1	6.0	11.5	0.5	2.7
CCN(Cc1ccco1)C(=O)Cn1nc2n(Cc3ccccc3F)c3ccccc3n2c1=O	6.6*	-0.1	-7.4	1.5	0.1	2.8
CCCCCCCCCCCCCCCC(=O)SCCOP(=O)(O)OCC[N+](C)(C)C	5.4*	x	-2.1	x	2.1	15.2
Cc1cnc(-c2ccc(C(=O)NC3CC3)cc2)nc1NCc1ccccc1	-1.8	0.0	-2.6	-16.2	x	x
CCc1cccc(CC)c1NC(=O)CCCC(=O)O	6.6*	0.9	9.1	3.0	-0.1	0.1
CCc1c(C)c2ccc(OCC(=O)OC)c(C)c2oc1=O	5.1*	0.1	1.9	6.3	-0.1	-7.5
CC1=NN(c2ccc(Cl)cc2)C(=O)/C1=C/c1ccc2c(c1)OCO2	0.3	-0.2	6.6	0.5	x	x
C=CCN(c1ccc(C(=O)OCC)cc1)S(C)(=O)=O	4.9*	-0.1	1.2	-5.5	-0.5	-3.5
O=S(=O)(c1ccc(C2Nc3ccc(F)cc3C3C=CCC32)cc1)N1CCOCC1 (centres undefined)	0.8	-0.1	3.7	-3.5	x	x
C=CCNC(=O)CCCOc1ccccc1OC	-0.5	0.8	21.3	1.9	x	x
CCN(CC)CCN1CCN(c2ccnc3c(-c4cccc(OC)c4)cnn23)CC1	2.6	-0.1	-14.3	-46.8	x	x
CCOc1ccc(CCNC(=O)c2cn(-c3ccc(OC)cc3)c(=O)c3ccccc23)cc1	7.0*	-0.1	-49.4	10.8	-0.2	-6.1
COC(=O)c1ccccc1NC(=O)/C=C/c1cc(Br)ccc1OC	1.3	0.2	19.6	6.7	x	x
CCOc1ccccc1C1C(C(=O)OC)=C(N)OC2=C1C(=O)CCC2 (centres undefined)	6.0*	1.0	11.6	0.6	0.5	5.9
COc1ccc2c(c1)C[C@H](C(=O)Nc1ccc(-c3ccncc3)cc1OCCN(C)C)CO2	-0.3	-0.2	-1.6	1.6	x	x
CCN(CC)S(=O)(=O)c1ccc(N=Nc2cc([N+](=O)[O-])c3cccnc3c2O)cc1	1.1	-0.1	18.3	0.8	x	x
COCCNc1ccc2ncc(-c3cccc(F)c3)n2n1	1.9	-0.5	9.5	25.6	x	x
NC(C(=O)N1CCN(c2ccc3cnccc3c2)CC1)c1ccc(-c2ccccc2)cc1 (centres undefined)	7.5*	0.1	11.9	-4.0	0.5	1.6
Cc1nnc2c(N3CCN(c4ccccn4)CC3)nc3ccccc3n12	6.2*	-0.1	-6.2	1.3	0.0	-2.0
